Experimental data published in PubChem BioAssay (Tox21).
Results filed as inconclusive are left out. A call without a number means that no potency is given here. Calls of active or inactive are those of the source. Unless noted, the call rests on the fitted dose curve; in most records, active means well fitted curve in the direction sought with a large enough effect in the repeat runs; inconclusive means weak or mixed curves; inactive means no such curve, though single readings can be large; an effect the other way counts as inactive or inconclusive.

Key:
[1] = qHTS assay to identify aromatase inhibitors - cell viability counter screen (AID 743084);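 further: cells stimulated with testosterone during compound exposure; nearly all actives have a fitted effect of over 55% in size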; further: potency means the concentration at half of the fitted maximal effect
[2] = molecular target: Aryl hydrocarbon receptor (Homo sapiens) (UniProt P35869); assay: qHTS assay to identify small molecule that activate the aryl hydrocarbon receptor (AhR) signaling pathway (AID 743085);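 further: HG2L7.5c1 human HepG2 liver cells with stably integrated DRE-driven firefly reporter; series mostly up to about 70 µM; nearly all actives have a fitted effect of over 15% in size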
Summary of the method: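 Reporter assay in engineered HepG2 line HG2L7.5c1, whose plasmid carries twenty dioxin responsive elements upstream of firefly luciferase. Treatment lasted 24 h at 37C; ONE-Glo luminescence gauged induction.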

[3] = qHTS assay to identify small molecule that activate the aryl hydrocarbon receptor (AhR) signaling pathway - cell viability counter screen (AID 743086); further: nearly all actives have a fitted effect of over 45% in size; further: potency means the concentration at half of the fitted maximal effect
Summary of the method: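 HepG2-AhR-luc (HG2L7.5c1) cells, 4000/well, were preincubated 5 h at 37C, exposed to compound in qHTS format for 24 hr at 37C, then given CellTiter-Fluor for 30 min; viability was read as fluorescence in the reporter wells.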

[4] = molecular target: Peroxisome proliferator-activated receptor gamma (Homo sapiens) (UniProt P37231); assay: qHTS assay to identify small molecule agonists of the peroxisome proliferator-activated receptor gamma (PPARg) signaling pathway (AID 743094; active means well fitted activation curve with a large enough effect in the signal ratio in the repeat runs, not every such curve was filed as active; the % refers to the signal ratio; further: potency means the concentration at half of the fitted maximal effect)
Summary of the method: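 Stably transfected HEK293H cells (GeneBLAzer PPARg UAS-bla) were incubated with test substances for 17 h at 37C after a 5 h pre-incubation; beta-lactamase activity was then detected by FRET substrate fluorescence.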

[5] = molecular target: Peroxisome proliferator-activated receptor gamma (Homo sapiens) (UniProt P37231); assay: qHTS assay to identify small molecule antagonists of the peroxisome proliferator-activated receptor gamma (PPARg) signaling pathway (AID 743191; calls by dose curve; further: nearly all actives have a fitted effect of over 30% in size; further: potency means the concentration at half of the fitted maximal effect)
Summary of the method: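 GeneBLAzer PPARg UAS-bla HEK293H cells carrying a UAS-driven beta-lactamase reporter were plated at 3000 cells/well, preincubated 5 h at 37C, then given compound for 17 h at 37C; LiveBLAzer B/G FRET substrate was read after 1 h at room temperature.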

[6] = qHTS assay for small molecule agonists of the antioxidant response element (ARE) signaling pathway - cell viability counter screen (AID 743203; calls by dose curve; further: nearly all actives have a fitted effect of over 55% in size; further: potency means the concentration at half of the fitted maximal effect)
Summary of the method: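 Cells (ARE-bla HepG2, 2,000/well) receive DMSO-dissolved compounds after a 5 hrs rest. Plates incubate 16 hrs at 37C/5% CO2. CellTiter-Glo luminescence is then recorded after 30 min at room temperature.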

[7] = qHTS assay for small molecule activators of the heat shock response signaling pathway (AID 743210; active means well fitted activation curve with a large enough effect in the signal ratio in the repeat runs, with a control signal flat, not every such curve was filed as active; the % refers to the signal ratio; further: potency means the concentration at half of the fitted maximal effect; on activation: series mostly up to about 63 µM)
Summary of the method: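 HSE-bla HeLa cells (beta-lactamase reporter under heat shock response elements) were exposed to compounds for 5 h at 37 C, then loaded with LiveBLAzer B/G FRET substrate for 2.5 h at room temperature before fluorescence reading.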

[8] = molecular target: Peroxisome proliferator-activated receptor delta (Homo sapiens) (UniProt Q03181); assay: qHTS assay to identify small molecule antagonists of the peroxisome proliferator-activated receptor delta (PPARd) signaling pathway (AID 743215; active means well fitted inhibition curve with a large enough effect in the signal ratio in the repeat runs, not every such curve was filed as active; the % refers to the signal ratio;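 further: cells stimulated with agonist L165041 at 300 nM final during compound exposure; series mostly up to about 62 µM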)
Summary of the method: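 Antagonist-mode beta-lactamase reporter screen: HEK293H cells with UAS-bla under PPARd control, stimulated by 300 nM L165041 (final) alongside test compound for 17 h at 37 C, then FRET fluorescence after 2 h substrate incubation.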

[9] = molecular target: Vitamin D3 receptor (Homo sapiens) (UniProt P11473); assay: qHTS assay to identify small molecule agonists of the vitamin D receptor (VDR) signaling pathway (AID 743222; calls by dose curve)
Summary of the method: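 Agonist activity measured in VDR-bla reporter cells. Exposure 16 h, 37C, 5% CO2; detection by B/G FRET substrate, 2 h RT.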

[10] = molecular target: Vitamin D3 receptor (Homo sapiens) (UniProt P11473); assay: qHTS assay to identify small molecule antagonists of the vitamin D receptor (VDR) signaling pathway (AID 743223; active means well fitted inhibition curve with a large enough effect in the signal ratio in the repeat runs, not every such curve was filed as active; the % refers to the signal ratio)
Summary of the method: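 After VDR-bla cells are plated and left 4 h at 37C, DMSO-dissolved compounds and 3 nM (final) calcitriol agonist are added. Incubation continues 16 h at 37C; FRET beta-lactamase substrate then develops 2 h at room temperature.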

[11] = qHTS assay to identify small molecule antagonists of the peroxisome proliferator-activated receptor gamma (PPARg) signaling pathway - cell viability counter screen (AID 743194); further: nearly all actives have a fitted effect of over 55% in size; further: potency means the concentration at half of the fitted maximal effect
Summary of the method: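 PPARg-UAS-bla HEK293H cells were plated, rested 5 h at 37 C, then treated with compounds plus rosiglitazone (50 nM final) for 17 h at 37 C; viability was then read by CellTiter-Glo luminescence after 30 min at room temperature.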

[12] = qHTS assay for small molecule agonists of the antioxidant response element (ARE) signaling pathway (AID 743202; active means well fitted activation curve with a large enough effect in the signal ratio in the repeat runs, not every such curve was filed as active; the % refers to the signal ratio; further: potency means the concentration at half of the fitted maximal effect)
Summary of the method: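 Read-out: LiveBLAzer B/G FRET substrate fluorescence after 2 h at room temperature, following 16 h compound treatment at 37 C of HepG2 cells carrying an ARE-driven beta-lactamase reporter.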

[13] = qHTS assay for small molecule activators of the heat shock response signaling pathway - cell viability counter screen (AID 743209); further: nearly all actives have a fitted effect of over 50% in size
Summary of the method: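 Quantitative HTS format, Tox21 10K library. HeLa cells carrying an HSE-driven beta-lactamase reporter were treated 5 h at 37 C, then assessed for viability by CellTiter-Glo luminescence.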

[14] = qHTS assay to identify small molecule agonists of the peroxisome proliferator-activated receptor delta (PPARd) signaling pathway - cell viability counter screen (AID 743211); further: nearly all actives have a fitted effect of over 55% in size; further: potency means the concentration at half of the fitted maximal effect
Summary of the method: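 Multiplexed format: after the 2 h room-temperature LiveBLAzer B/G FRET step, CellTiter-Glo was added to the same wells. Luminescence after 30 min gave cell viability; compound exposure was 17 h at 37C.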

[15] = molecular target: Peroxisome proliferator-activated receptor delta (Homo sapiens) (UniProt Q03181); assay: qHTS assay to identify small molecule agonists of the peroxisome proliferator-activated receptor delta (PPARd) signaling pathway (AID 743212; calls by dose curve)
Summary of the method: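 GeneBLAzer PPARd UAS-bla HEK293H cells (beta-lactamase reporter under UAS control), plated and rested 5 h at 37 C, then exposed to compounds in DMSO at 37 C; LiveBLAzer B/G FRET substrate added, 2 h room temperature, fluorescence read.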

[16] = qHTS assay to identify small molecule antagonists of the peroxisome proliferator-activated receptor delta (PPARd) signaling pathway - cell viability counter screen (AID 743213); further: nearly all actives have a fitted effect of over 50% in size; further: potency means the concentration at half of the fitted maximal effect
Summary of the method: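 In this counter screen, HEK293H cells carrying a UAS-beta-lactamase reporter are co-treated with test compounds and 300 nM L165041 (final) for 17 h at 37 C; cell viability is quantified by CellTiter-Glo luminescence.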

[17] = molecular target: Bile acid receptor (Homo sapiens) (UniProt Q96RI1); assay: qHTS assay to identify small molecule antagonists of the farnesoid-X-receptor (FXR) signaling pathway (AID 743217; active means well fitted inhibition curve with a large enough effect in the signal ratio in the repeat runs, not every such curve was filed as active; the % refers to the signal ratio)
Summary of the method: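 Beta-lactamase reporter under UAS control in HEK 293T cells; compound exposure 16 h at 37 °C in the presence of chenodeoxycholic acid (50 uM final); signal from B/G FRET substrate after 2 h at room temperature.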

[18] = qHTS assay to identify small molecule agonists of the farnesoid-X-receptor (FXR) signaling pathway - cell viability counter screen (AID 743218); further: nearly all actives have a fitted effect of over 45% in size; further: potency means the concentration at half of the fitted maximal effect
Summary of the method: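 In GeneBLAzer FXR-UAS-bla HEK 293T cells, compounds act for 16 h at 37 C. Cell viability is then scored in the reporter wells by CellTiter-Glo, 30 min at RT, luminescence.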

[19] = molecular target: Bile acid receptor (Homo sapiens) (UniProt Q96RI1); assay: qHTS assay to identify small molecule agonists of the farnesoid-X-receptor (FXR) signaling pathway (AID 743220; active means well fitted activation curve with a large enough effect in the signal ratio in the repeat runs, not every such curve was filed as active; the % refers to the signal ratio)
Summary of the method: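 Beta-lactamase reporter under UAS control in GeneBLAzer FXR HEK 293T cells (5000/well) measured with LiveBLAzer FRET substrate after 2 h at room temperature. Compound exposure lasted 16 h at 37C.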

[20] = qHTS assay to identify small molecule antagonists of the farnesoid-X-receptor (FXR) signaling pathway - cell viability counter screen (AID 743221; active means well fitted cell-killing curve with a large enough effect in the repeat runs, not every such curve was filed as active; further: nearly all actives have a fitted effect of over 50% in size; further: potency means the concentration at half of the fitted maximal effect)
Summary of the method: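 CellTiter-Glo, 30 min RT, luminescence; same wells as the LiveBLAzer FRET read. Cells: FXR-UAS-bla HEK 293T. Treatment: compound with chenodeoxycholic acid 50 uM final, 16 h at 37 C.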

Sequence of Peroxisome proliferator-activated receptor delta (Homo sapiens) (Q03181 whole entry, looked up): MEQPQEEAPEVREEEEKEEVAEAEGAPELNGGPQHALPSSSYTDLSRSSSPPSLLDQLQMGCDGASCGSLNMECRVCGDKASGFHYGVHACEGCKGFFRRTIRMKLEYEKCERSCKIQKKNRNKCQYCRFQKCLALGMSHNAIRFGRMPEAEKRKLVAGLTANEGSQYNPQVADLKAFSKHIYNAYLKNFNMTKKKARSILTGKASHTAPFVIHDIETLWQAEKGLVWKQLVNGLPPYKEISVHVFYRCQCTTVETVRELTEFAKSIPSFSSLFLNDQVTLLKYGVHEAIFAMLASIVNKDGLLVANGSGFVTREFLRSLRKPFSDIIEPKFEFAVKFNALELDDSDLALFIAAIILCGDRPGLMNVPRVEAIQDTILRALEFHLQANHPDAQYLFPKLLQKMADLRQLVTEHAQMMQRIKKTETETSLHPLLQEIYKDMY
Sequence of Vitamin D3 receptor (Homo sapiens) (P11473 whole entry, looked up): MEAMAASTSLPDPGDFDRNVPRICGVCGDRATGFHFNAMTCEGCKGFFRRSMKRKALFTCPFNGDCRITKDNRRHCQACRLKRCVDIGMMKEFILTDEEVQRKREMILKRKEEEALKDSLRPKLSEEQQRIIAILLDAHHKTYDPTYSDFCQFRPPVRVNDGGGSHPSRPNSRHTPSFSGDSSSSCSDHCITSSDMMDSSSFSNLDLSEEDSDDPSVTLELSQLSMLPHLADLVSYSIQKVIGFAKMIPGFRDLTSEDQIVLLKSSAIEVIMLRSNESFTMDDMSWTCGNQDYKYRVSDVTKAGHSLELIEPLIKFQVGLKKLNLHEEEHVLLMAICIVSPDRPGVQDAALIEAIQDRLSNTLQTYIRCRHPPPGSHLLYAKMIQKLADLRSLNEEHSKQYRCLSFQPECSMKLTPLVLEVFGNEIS
Sequence of Peroxisome proliferator-activated receptor gamma (Homo sapiens) (P37231 whole entry, looked up): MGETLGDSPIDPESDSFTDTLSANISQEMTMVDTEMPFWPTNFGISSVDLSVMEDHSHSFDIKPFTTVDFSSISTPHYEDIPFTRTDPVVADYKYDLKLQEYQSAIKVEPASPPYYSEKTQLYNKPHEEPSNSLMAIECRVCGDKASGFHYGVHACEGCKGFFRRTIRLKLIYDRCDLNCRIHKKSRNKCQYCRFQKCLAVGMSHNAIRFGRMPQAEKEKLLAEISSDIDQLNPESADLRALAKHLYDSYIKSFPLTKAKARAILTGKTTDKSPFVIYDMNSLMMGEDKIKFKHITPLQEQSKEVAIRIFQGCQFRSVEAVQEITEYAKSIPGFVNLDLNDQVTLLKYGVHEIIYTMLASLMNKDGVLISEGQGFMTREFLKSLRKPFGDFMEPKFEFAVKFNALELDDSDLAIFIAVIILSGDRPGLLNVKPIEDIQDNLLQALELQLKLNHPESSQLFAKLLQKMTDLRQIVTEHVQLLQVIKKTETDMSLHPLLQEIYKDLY
Sequence of Bile acid receptor (Homo sapiens) (Q96RI1 whole entry, looked up): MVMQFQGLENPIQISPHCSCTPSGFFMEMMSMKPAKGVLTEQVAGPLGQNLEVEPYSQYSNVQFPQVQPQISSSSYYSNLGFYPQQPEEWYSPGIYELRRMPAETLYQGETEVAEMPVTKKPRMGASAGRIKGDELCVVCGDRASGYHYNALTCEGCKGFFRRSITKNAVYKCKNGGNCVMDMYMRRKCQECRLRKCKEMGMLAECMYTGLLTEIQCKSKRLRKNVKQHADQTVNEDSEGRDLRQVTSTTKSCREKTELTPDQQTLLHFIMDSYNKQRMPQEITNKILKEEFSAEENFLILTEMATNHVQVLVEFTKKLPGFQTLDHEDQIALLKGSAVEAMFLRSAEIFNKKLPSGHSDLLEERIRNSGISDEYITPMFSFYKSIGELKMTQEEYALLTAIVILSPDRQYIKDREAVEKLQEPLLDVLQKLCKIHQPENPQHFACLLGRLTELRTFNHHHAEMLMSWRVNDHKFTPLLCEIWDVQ
Sequence of Aryl hydrocarbon receptor (Homo sapiens) (P35869 whole entry, looked up): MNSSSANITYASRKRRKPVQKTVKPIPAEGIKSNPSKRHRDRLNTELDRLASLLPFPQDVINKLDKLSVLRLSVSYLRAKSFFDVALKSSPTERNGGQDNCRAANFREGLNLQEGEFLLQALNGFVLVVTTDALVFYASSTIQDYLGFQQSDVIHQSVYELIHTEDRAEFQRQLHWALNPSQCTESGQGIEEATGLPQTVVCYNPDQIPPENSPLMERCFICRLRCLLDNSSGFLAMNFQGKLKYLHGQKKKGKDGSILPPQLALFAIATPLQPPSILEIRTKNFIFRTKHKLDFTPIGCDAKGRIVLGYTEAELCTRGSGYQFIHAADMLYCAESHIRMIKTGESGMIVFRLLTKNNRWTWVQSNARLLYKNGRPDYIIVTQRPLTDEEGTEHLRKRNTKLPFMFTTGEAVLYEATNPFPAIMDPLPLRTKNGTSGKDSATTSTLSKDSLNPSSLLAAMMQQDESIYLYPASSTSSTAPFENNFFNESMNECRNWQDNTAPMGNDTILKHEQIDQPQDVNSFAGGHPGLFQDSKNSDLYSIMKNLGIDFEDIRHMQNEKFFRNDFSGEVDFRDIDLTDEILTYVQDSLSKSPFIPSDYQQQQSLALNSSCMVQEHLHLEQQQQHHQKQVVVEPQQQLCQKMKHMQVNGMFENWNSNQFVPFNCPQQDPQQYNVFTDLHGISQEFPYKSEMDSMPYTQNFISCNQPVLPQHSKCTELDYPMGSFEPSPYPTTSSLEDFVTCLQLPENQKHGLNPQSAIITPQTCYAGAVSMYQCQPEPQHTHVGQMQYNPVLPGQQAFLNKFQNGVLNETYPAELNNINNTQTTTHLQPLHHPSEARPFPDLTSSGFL

Structure (SMILES)	Potency [1]	Potency [2]	Potency [3]	Potency [4]	Potency [5]	Potency [6]	Potency [7]	Potency [8]	Potency [9]	Potency [10]	Potency [11]	Potency [12]	Potency [13]	Potency [14]	Potency [15]	Potency [16]	Potency [17]	Potency [18]	Potency [19]	Potency [20]
CCCCC(CC)CN (centres undefined)	inactive	inactive	inactive	inactive	inactive	inactive	inactive	inactive	inactive	inactive	–	–	–	–	–	–	–	–	–	–
CC1(C)O[C@@H]2C[C@H]3[C@@H]4C[C@H](F)C5=CC(=O)C=C[C@]5(C)[C@H]4[C@@H](O)C[C@]3(C)[C@]2(C(=O)CO)O1	inactive	inactive	inactive	inactive	–	inactive	inactive	inactive	–	–	inactive	inactive	inactive	inactive	inactive	inactive	inactive	inactive	inactive	inactive
CC(C)=CCC1C(=O)N(c2ccccc2)N(c2ccccc2)C1=O	inactive	inactive	inactive	–	4.22 µM (active)	inactive	28.7 µM (active)	–	inactive	–	inactive	1.88 µM (active)	inactive	inactive	–	–	–	inactive	–	inactive
Cc1ccc(CO)cc1	inactive	inactive	inactive	inactive	inactive	inactive	inactive	inactive	inactive	inactive	–	–	–	inactive	inactive	inactive	inactive	inactive	inactive	inactive
C[C@@H](CN(C)C)CN1c2ccccc2Sc2ccccc21	inactive	inactive	inactive	inactive	–	inactive	inactive	inactive	inactive	–	–	–	–	23.7 µM (active)	–	26.6 µM (active)	–	–	inactive	–
COc1ncnc(NS(=O)(=O)c2ccc(N)cc2)c1OC	inactive	inactive	inactive	inactive	–	inactive	inactive	inactive	inactive	–	inactive	–	inactive	inactive	inactive	inactive	–	inactive	–	inactive
COc1cc(C(=O)NCCCCCC(=O)O)cc(OC)c1OC	inactive	inactive	inactive	–	inactive	inactive	inactive	–	–	inactive	inactive	inactive	inactive	inactive	inactive	inactive	–	inactive	–	inactive
CC(CN(C)C)C(C)(O)Cc1ccc(Cl)cc1 (centres undefined)	inactive	inactive	inactive	–	inactive	inactive	–	inactive	inactive	inactive	inactive	inactive	inactive	inactive	inactive	–	–	inactive	–	inactive
CCC1CO1 (centres undefined)	inactive	inactive	inactive	inactive	–	inactive	inactive	inactive	inactive	inactive	–	inactive	inactive	inactive	inactive	inactive	inactive	–	inactive	inactive
Brc1cc2ccccc2c2ccccc12	inactive	inactive	inactive	–	inactive	–	inactive	–	–	–	inactive	inactive	inactive	inactive	–	inactive	–	inactive	–	inactive
NC(=O)c1ccncc1	inactive	inactive	inactive	–	inactive	inactive	inactive	inactive	inactive	–	–	inactive	–	inactive	inactive	inactive	–	–	–	inactive
CCCCOc1ccc(OCCCN2CCOCC2)cc1	inactive	inactive	inactive	inactive	inactive	–	inactive	–	inactive	–	–	–	–	inactive	–	inactive	inactive	–	inactive	inactive
O=C(O)CCc1nc(-c2ccccc2)c(-c2ccccc2)o1	inactive	inactive	inactive	15.1 µM (active)	inactive	inactive	inactive	inactive	inactive	–	–	–	inactive	inactive	–	inactive	–	inactive	–	inactive
O=C(CCc1ccc(O)cc1)c1c(O)cc(O)cc1O	inactive	inactive	inactive	inactive	–	–	–	inactive	–	inactive	–	31.3 µM (active)	–	–	inactive	inactive	inactive	inactive	inactive	inactive
COc1cc(N)c(Cl)cc1C(=O)NC1CCN(CCCOc2ccc(F)cc2)CC1OC (centres undefined)	inactive	inactive	inactive	–	inactive	inactive	inactive	inactive	–	–	inactive	inactive	inactive	–	inactive	–	–	–	–	inactive
CCCCCCCCCCC(=O)O	inactive	inactive	inactive	–	inactive	inactive	inactive	inactive	–	–	inactive	–	inactive	inactive	–	–	–	–	–	inactive
CC(=O)NC1(c2cccc(F)c2)CCN(CC[C@@]2(c3ccc(Cl)c(Cl)c3)CN(c3ccccc3)C(=O)CO2)CC1	48.7 µM (active)	inactive	43.4 µM (active)	–	43.8 µM (active)	19.4 µM (active)	inactive	–	inactive	–	34.8 µM (active)	–	–	–	–	21.9 µM (active)	–	15.5 µM (active)	inactive	24.6 µM (active)
CCCCCC#CC(=O)OC	inactive	inactive	inactive	–	inactive	–	inactive	inactive	inactive	–	inactive	inactive	inactive	inactive	–	inactive	–	–	–	inactive
CC/C=C1/OC(=O)c2ccccc21	inactive	inactive	inactive	inactive	–	inactive	inactive	inactive	inactive	inactive	inactive	inactive	inactive	inactive	inactive	inactive	–	–	–	inactive
CC1(C)[C@@H](OC(=O)CCC(=O)O)CC[C@]2(C)[C@H]3C(=O)C=C4[C@@H]5C[C@@](C)(C(=O)O)CC[C@]5(C)CC[C@@]4(C)[C@]3(C)CC[C@@H]12	inactive	inactive	inactive	inactive	–	inactive	inactive	–	–	–	inactive	26.6 µM (active)	–	inactive	–	inactive	–	–	–	inactive
